Screening results (PubChem BioAssay)
An excerpt weighted towards active compounds, which were near 3.2% of everything screened.
Bim-Mcl-1 = human Bim-Mcl-1 interaction inhibition; Bead-based flow cytometry, Bim peptide-Mcl-1 binding; inhibition, % at 10 µM; 190,000 compounds, 0.1% hits; Q07820; in the data active = inhibition above about 40%
Target sequence (Q07820 whole entry, looked up): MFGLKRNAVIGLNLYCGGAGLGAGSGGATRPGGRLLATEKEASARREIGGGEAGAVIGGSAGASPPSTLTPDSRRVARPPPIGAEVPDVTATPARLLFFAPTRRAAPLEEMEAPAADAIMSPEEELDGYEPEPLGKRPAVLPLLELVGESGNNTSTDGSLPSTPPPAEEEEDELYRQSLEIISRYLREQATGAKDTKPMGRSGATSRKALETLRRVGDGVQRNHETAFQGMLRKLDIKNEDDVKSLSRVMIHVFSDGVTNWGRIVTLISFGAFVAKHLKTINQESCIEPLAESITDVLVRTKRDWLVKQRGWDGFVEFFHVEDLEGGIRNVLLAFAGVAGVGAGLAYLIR
Mcl1-Bid inh = disrupts binding of human Mcl-1 to Bid peptide; inhibition, % at 21.7 µM; TR-FRET Mcl-1/Bid-Dy647 peptide binding, 1536-well; Q07820; 220,000 compounds, 0.97% hits;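 active = compounds that cut the binding signal by more than half at the single screening dose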;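 note: His-tagged Mcl-1 with europium anti-His antibody binding Bid BH3 peptide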
Mcl1-Noxa inh = disrupts binding of human Mcl-1 to Noxa peptide; inhibition, % at 21.7 µM; AID 1022; TR-FRET Mcl-1/Noxa peptide binding, 2 h; 220,000 compounds, 1.5% hits;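 active = compounds that cut the protein-peptide binding signal by more than 50% relative to plate controls in a single-dose test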;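 note: His-tagged Mcl-1 with rhodamine Noxa BH3 peptide and terbium anti-His antibody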
14-3-3 Bad PPI = disrupts binding of bovine 14-3-3 zeta to phospho-Bad peptide; 220,000 compounds, 0.71% hits; P63103; TR-FRET 14-3-3zeta/Dy647-pBad peptide displacement, 1 h; inhibition, % at 21.7 µM;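 active = inhibition above about 70%, limit read from the data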
Target sequence (P63103 whole entry, looked up): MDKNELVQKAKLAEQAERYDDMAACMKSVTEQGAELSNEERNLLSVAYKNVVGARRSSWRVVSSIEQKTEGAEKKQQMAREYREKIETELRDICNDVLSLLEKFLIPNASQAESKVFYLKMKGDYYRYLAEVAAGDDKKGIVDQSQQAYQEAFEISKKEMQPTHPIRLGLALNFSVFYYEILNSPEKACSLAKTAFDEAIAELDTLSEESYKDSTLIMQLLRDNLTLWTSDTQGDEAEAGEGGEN
NCF1 inh = p47phox (human) inhibition; p47phox/p22phox peptide binding, fluorescence polarization, 2 h; P14598; 220,000 compounds, 0.53% hits; inhibition, % at 24.7 µM; AID 1274;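 active = inhibition above about 30%, limit read from the data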
Large screens that a line does not name were inactive; [ ] = remark or other dose.

Nc1c(C(=O)Nc2nc3ccccc3s2)sc2nc(-c3cccs3)ccc12	Mcl1-Bid inh 92, Mcl1-Noxa inh 97, 14-3-3 Bad PPI 96[fluorescence artefact?]
COC(=O)N/N=C/c1ccc(Oc2ccccc2)cc1	none
COc1ccc(/C=N/Nc2nc(-c3cccnc3)nc3ccccc23)c(OC)c1	Mcl1-Bid inh 54.5, 14-3-3 Bad PPI 70.3 (no result: Bim-Mcl-1)
CC1CC(C)CN(CCCNC(=O)COc2cc(=O)n(C)c3ccccc23)C1 (centres undefined)	none
Cc1ccccc1SC1CCN(Cc2nc(C3CC3)no2)CC1	none
CC(/C=N\NC(=O)CN1CCN(S(=O)(=O)c2ccc(C)cc2)CC1)=C\c1ccccc1	14-3-3 Bad PPI 80.5[fluorescence artefact?]
Cc1ccc(CN2CCN(Cc3cccn3-c3ccccn3)CC2CCO)o1 (centres undefined)	none
COc1cccc(-c2nc(N3CCN(C)CC3)c3ccccc3n2)c1O	Mcl1-Noxa inh 68.1 (no result: Bim-Mcl-1)
CC(C)[C@H](NC(N)=O)C(=O)Nc1ccc(F)c(Cl)c1	none
COc1cc(/C=C(\C#N)c2nc3ccccc3s2)ccc1OCC(=O)Nc1ccccc1	Mcl1-Bid inh 78
CC(=O)Nc1ccc(C(=O)CSc2nnnn2C2CCCC2)cc1	none
COC(=O)C1=C(C)N(C)C(=O)/C1=C\c1ccco1	none
COc1ccc(/C=N/NC(=O)CCN2CCN(c3ccccc3)CC2)c(OC)c1OC	none
CC(C)(C)c1cc(CN2CCCC(O)C2)c(O)c(C(C)(C)C)c1 (centres undefined)	14-3-3 Bad PPI 73
Cc1nnn(-c2nonc2N)c1C(=O)NNC(=O)c1ccc(Cl)c(Cl)c1	none
CCc1nnc(NCC(=O)N2CCc3ccccc32)s1	NCF1 inh active (no result: 14-3-3 Bad PPI)
CCN(CC)C(=O)c1c[nH]c2ccc(S(=O)(=O)Nc3cc(C)cc(C)c3)cc2c1=O	Mcl1-Bid inh 55
Cc1c(N=Cc2ccc(-c3ccc(Cl)cc3)o2)c(=O)n(-c2ccccc2)n1C	none (no result: Mcl1-Noxa inh)
COc1cc(/C=C(/C#N)c2nc3ccccc3[nH]2)ccc1OCC(=O)Nc1ccccc1C(C)C	Mcl1-Bid inh 59
Cc1noc(C)c1COc1ccc(C(=O)OCC(=O)Nc2c(C)n(C)n(-c3ccccc3)c2=O)cc1	none
CC(C)=NOC(=O)c1c(C)noc1-c1snnc1C	none (no result: Bim-Mcl-1)
Cc1ccc(OCCNC(=O)C(=O)NCc2ccco2)cc1	none
Oc1ccccc1N1CCN(C(=S)NCCc2ccccc2)CC1	NCF1 inh 47
Cc1cccc(NC(=O)CN2C(=O)S/C(=C\c3ccc(O)c([N+](=O)[O-])c3)C2=O)c1	none
O=C(Nc1cccc(F)c1)c1cc(S(=O)(=O)NCCC2=CCCCC2)ccc1F	none
Oc1[nH]c2ccccc2c1N=Nc1nc2ccccc2s1	Mcl1-Bid inh 59, Mcl1-Noxa inh 84
Cc1cc2oc(C(=O)Nc3ccc(S(=O)(=O)Nc4nccs4)cc3)cc(=O)c2cc1Cl	Mcl1-Noxa inh 62
COc1ccc(-c2cc(-c3ccco3)[nH]c(=O)c2C#N)cc1OC	none (no result: Bim-Mcl-1)
O=[N+]([O-])c1ncn(Cc2c(Cl)cccc2Cl)n1	none
Oc1ccccc1C1CC(c2cccs2)=NC(c2cccc(Br)c2)N1 (centres undefined)	none
CCN1CCN(CCOc2ccc(Br)cc2C)CC1	14-3-3 Bad PPI 89
Cc1ccc(-c2nc3c(c(=O)[nH]c(=O)n3Cc3ccccc3)n2C)o1	Mcl1-Noxa inh 97.0
O=C(N[C@@H](Cc1ccccc1)C(=O)OCc1ccccc1)c1nc[nH]c1C(=O)NCc1ccccc1	none (no result: NCF1 inh)
Nc1ccccc1Nc1ccccc1	Mcl1-Bid inh 74.9, Mcl1-Noxa inh 52.4
CC(/C=C1\SC(=S)N(C(C(=O)O)C(C)C)C1=O)=C\c1ccccc1 (centres undefined)	none
CCCCC[C@H](O)/C=C/[C@H]1C=CC(=O)[C@@H]1C/C=C\CCCC(=O)O	Mcl1-Noxa inh 69.3
COc1cc(NC(=O)COc2ccccc2)c(OC)cc1NC(C)=O	Mcl1-Bid inh 94.7
CCOC(=O)c1nn(-c2ccc(OCC)cc2)c2nc(-c3ccco3)c(C#N)c(=O)n12	none
CCOc1ccc(C2C([N+](=O)[O-])=C(C)N(C)C(=O)N2C)cc1OC (centres undefined)	none
NC(=O)N1CCN(C(=O)c2ccco2)CC1	Mcl1-Bid inh 69.8
COc1cccc(N2CCN(C(=O)NC3CCCCC3)CC2)c1	Mcl1-Bid inh 94.0
COCCn1c(=NC(=O)C(C)(C)C)sc2cc([N+](=O)[O-])ccc21	none
CC(C(=O)O)n1nc2ccccc2n1 (centres undefined)	Mcl1-Bid inh 71, 14-3-3 Bad PPI 71
CC(C)c1ccc(/C=N/NC(=O)c2ccccc2Cl)cc1	Bim-Mcl-1 45.0
CCOc1ccccc1N(C(=O)Nc1ccc(Cl)cc1)C1=NCCS1	none
CCOC(=O)c1nc2cc3n(c(C)c-2c1C)C(C)C(C)=C3C (centres undefined)	NCF1 inh 56
COCCNC(=O)Cn1cc(/C=N/NC(=O)c2ccc(Oc3ccc(O)cc3)cc2)c2ccccc21	none
O=C1CSC(=S)N1/N=C/c1ccc(O)c(O)c1O	Mcl1-Bid inh 100, Mcl1-Noxa inh 101, 14-3-3 Bad PPI 96 (no result: Bim-Mcl-1)
CN(c1cccc(NC(=O)c2ccccc2N(C)S(C)(=O)=O)c1)S(C)(=O)=O	Mcl1-Bid inh 67.8
CCN(CC)S(=O)(=O)c1ccc(NC(=O)c2cccc3c2C(=O)N(CCOC)C3)cc1	14-3-3 Bad PPI 84[fluorescence artefact?]
O=C1N/C(=N\N=C\c2ccc3ncccc3c2)SC1Cc1ccc(SC(F)F)cc1 (centres undefined)	Mcl1-Bid inh 52
CCOc1ccc(S(=O)(=O)NCCOC)cc1C	14-3-3 Bad PPI 73
COc1ccc(C(=O)CN2Cc3ccccc3C2=N)cc1	none (no result: Bim-Mcl-1)
NC(=O)CSc1nc2ccc([N+](=O)[O-])cc2[nH]1	none
CCOC(=O)c1ccccc1NC(=O)c1c(F)c(F)c(F)c(F)c1F	14-3-3 Bad PPI 81
C=CCNC(=S)Nc1sc2c(c1C(=O)OCC)CC(C)(CC)OC2 (centres undefined)	none
Cc1ccc(-n2[nH]c(C)c(C=Nc3ccc4[nH]c(=O)[nH]c4c3)c2=O)cc1	Mcl1-Noxa inh 62
Cc1cc(C)cc(NS(=O)(=O)c2ccc3[nH]cc(C(=O)N4CCc5ccccc54)c(=O)c3c2)c1	none
Cc1cccc(Nc2nnc(SC/C(O)=C(\C#N)c3nc4ccccc4[nH]3)s2)c1	Mcl1-Noxa inh 51.5
CC(C(=O)Nc1ccc([N+](=O)[O-])cc1)N1CCN(C/C=C/c2ccccc2)CC1 (centres undefined)	Bim-Mcl-1 41.0
CCCOc1ccc(C2C3=C(Nc4nc(N)[nH]c(=O)c42)c2ccccc2C3=O)cc1 (centres undefined)	none (no result: Bim-Mcl-1)
O=C(OCC(=O)N1CCCC1=O)C1COc2ccccc2O1 (centres undefined)	Mcl1-Noxa inh 58
O=C(Nc1cnn(C23CC4CC(CC(C4)C2)C3)c1)c1cnn2c(C(F)(F)F)cc(-c3ccco3)nc12	Mcl1-Bid inh 79, 14-3-3 Bad PPI 77, NCF1 inh 33
CCC1(C)Cc2sc3c(=O)[nH]c(=S)[nH]c3c2CO1 (centres undefined)	Mcl1-Noxa inh 54
